Experimental data: the supplement of paper PMC11018630
Structures can show the parent of a compound that is named as a salt. ± gives the standard deviation of the averaged measurements. The full ranking holds about 1,100 compounds; the median of “day of extracellular matrix detachment from plate” is about 16, and the lowest 2% start at about 10. What follows is part of a selection rich in the lowest values, with near analogues and random picks from the rest.

Tested on: RDEB dermal fibroblasts EB71
Test: day of extracellular matrix detachment from plate (days); higher = delayed detachment (less fibrotic matrix)
Details: compound concentration: 10 uM

`O=C(O)CCC(=O)c1ccc(-c2ccccc2)cc1` [Fenbufen] and `NC(=O)Cc1cccc(C(=O)c2ccccc2)c1N` [Nepafenac] are within error of each other in “day of extracellular matrix detachment from plate” value (“day” for short): 13 for the first, 14.3 ± 2.9 for the second.

Compared with `Nc1nc(=O)n([C@@H]2CS[C@H](CO)O2)cc1F` [Emtricitabine], `O=c1ccn([C@@H]2O[C@H](CO)[C@@H](O)[C@H]2O)c(=O)[nH]1` [Uridine] is lower in “day” value: 19.3 ± 6.3 for the first, 12 for the second.

`COc1ccc(CC2c3cc(OC)c(OC)cc3CC[N+]2(C)CCC(=O)OCCCCCOC(=O)CC[N+]2(C)CCc3cc(OC)c(OC)cc3C2Cc2ccc(OC)c(OC)c2)cc1OC` (stereo not given) [Atracurium Besylate] and `COc1ccc(C[C@@H]2c3cc(OC)c(OC)cc3CC[N@+]2(C)CCC(=O)OCCCCCOC(=O)CC[N@@+]2(C)CCc3cc(OC)c(OC)cc3[C@H]2Cc2ccc(OC)c(OC)c2)cc1OC` [Cisatracurium Besylate] are within error of each other in “day” value: 15.7 ± 6.3 for the first, 10 ± 1.7 for the second.

Going from `CCC(=O)O[C@@H](O[P@](=O)(CCCCc1ccccc1)CC(=O)N1C[C@H](C2CCCCC2)C[C@H]1C(=O)O)C(C)C` [Fosinopril Sodium] to `CCC[C@H](N[C@@H](C)C(=O)N1[C@H](C(=O)O)C[C@@H]2CCCC[C@@H]21)C(=O)OCC` [Perindopril Erbumine], the “day” value rises from 19 to 21 ± 1.7.

Compared with `OC(Cn1cncn1)(Cn1cncn1)c1ccc(F)cc1F` [Fluconazole], `COc1cc2ncnc(Nc3ccc(F)c(Cl)c3)c2cc1OCCCN1CCOCC1` [Gefitinib (ZD1839)] is higher in “day” value: 12.7 ± 2.9 for the first, 29.4 ± 6 for the second.

`Nc1ccc(C(=O)NCC(=O)O)cc1` [Sodium 4-aminohippurate Hydrate] and `C[C@@](Cc1ccc(O)c(O)c1)(NN)C(=O)O` [Carbidopa] are within error of each other in “day” value: 13 for the first, 15.7 ± 6.3 for the second.

First: Cn1c(=O)c2c(ncn2CC2OCCO2)n(C)c1=O [Doxofylline]
Second: CN1C2=CC(=O)/C(=N\NC(N)=O)C=C2CC1S(=O)(=O)O (stereo not given) [Carbazochrome sodium sulfonate (AC-17)]
The “day” value of the first is lower: 13 for the first, 16.7 ± 2.3 for the second.

Compared with `CN(C)CCC[C@@]1(c2ccc(F)cc2)OCc2cc(C#N)ccc21` [Escitalopram Oxalate], `CN(C)CCc1c[nH]c2ccc(CS(=O)(=O)N3CCCC3)cc12` [Almotriptan Malate] is higher in “day” value: 13 for the first, 19.3 ± 6.3 for the second.

`OC[C@@H](O)[C@@H](O)[C@H](O)[C@H](O)CO` [D-Mannitol] and `OC[C@@H](O)[C@@H](O)[C@H](O)[C@@H](O)CO` [Sorbitol] are within error of each other in “day” value: 13.7 ± 8.1 for the first, 16 for the second.

`O=C[C@H](O)[C@@H](O)[C@H](O)CO` [Xylose] and `C[C@](N)(Cc1ccc(O)c(O)c1)C(=O)O` [Methyldopa] are within error of each other in “day” value: 10 ± 1.7 for the first, 10.3 ± 1.1 for the second.

Compared with `N#C[C@@H]1C[C@@H]2C[C@@H]2N1C(=O)[C@@H](N)C12CC3CC(CC(O)(C3)C1)C2` [Saxagliptin hydrate], `Cc1nnc(C(C)C)n1C1C[C@H]2CC[C@@H](C1)N2CC[C@H](NC(=O)C1CCC(F)(F)CC1)c1ccccc1` (stereo in doubt) [Maraviroc] is lower in “day” value: 16.3 ± 1.1 for the first, 12 for the second.

First: CCCc1nc(C)c2c(=O)nc(-c3cc(S(=O)(=O)N4CCN(CC)CC4)ccc3OCC)[nH]n12 [Vardenafil HCl Trihydrate]
Second: Cc1ccc(NC(=O)c2ccc(CN3CCN(C)CC3)cc2)cc1Nc1nc(-c2cccnc2)cs1 [Masitinib (AB1010)]
The “day” value of the first is lower: 16 for the first, 36 for the second.

`COC(=O)C1=C(C)NC(C)=C(C(=O)OCCN2CCN(C(c3ccccc3)c3ccccc3)CC2)C1c1cccc([N+](=O)[O-])c1` (stereo not given) [Manidipine 2HCl] and `CCN1CC(CCN2CCOCC2)C(c2ccccc2)(c2ccccc2)C1=O` (stereo not given) [Doxapram HCl] are within error of each other in “day” value: 18.3 ± 4 for the first, 18 for the second.

`COC(=O)C1=C(C)NC(C)=C(C(=O)OCCN2CCN(C(c3ccccc3)c3ccccc3)CC2)C1c1cccc([N+](=O)[O-])c1` (stereo not given) [Manidipine] and `O=C(c1cc(Cc2n[nH]c(=O)c3ccccc23)ccc1F)N1CCN(C(=O)C2CC2)CC1` are within error of each other in “day” value: 20.3 ± 2.3 for the first, 27.8 ± 5.5 for the second.

Compared with `CC1(C)S[C@@H]2[C@H](NC(=O)C(C(=O)O)c3ccccc3)C(=O)N2[C@H]1C(=O)O` (stereo not given in full) [Carbenicillin disodium], `CC1(C)S[C@@H]2[C@H](NC(=O)Cc3ccccc3)C(=O)N2[C@H]1C(=O)O` [Penicillin G Sodium] is lower in “day” value: 18 for the first, 13 for the second.

`CSc1nc2cc(Cl)c(Oc3cccc(Cl)c3Cl)cc2[nH]1` [Triclabendazole] and `N#CC(c1ccc(Cl)cc1)c1c(Cl)cc(-n2ncc(=O)[nH]c2=O)cc1Cl` (stereo not given) [Diclazuril] are within error of each other in “day” value: 13 for the first, 15.7 ± 6.3 for the second.

First: CN(C)/N=N/c1[nH]cnc1C(N)=O [Dacarbazine]
Second: O=C(O)CCc1nc2ccccc2[nH]1 [Procodazole]
The “day” value of the first is lower: 11 for the first, 13 for the second.

`OC(CCN1CCCC1)(c1ccccc1)C1CCCCC1` (stereo not given) [Procyclidine HCl] and `C[N+]1(C)CCC(OC(=O)C(O)(c2ccccc2)C2CCCC2)C1` (stereo not given) [Glycopyrrolate] are within error of each other in “day” value: 16 ± 1.7 for the first, 20.3 ± 2.9 for the second.

Compared with `CC1(C)[C@H](C(=O)O)N2C(=O)C[C@H]2S1(=O)=O` [Sulbactam], `C[C@]1(Cn2ccnn2)[C@H](C(=O)O)N2C(=O)C[C@H]2S1(=O)=O` [Tazobactam] is higher in “day” value: 10 ± 1.7 for the first, 20 ± 1.7 for the second.

`CC1(C)[C@H](C(=O)O)N2C(=O)C[C@H]2S1(=O)=O` [Sulbactam sodium] and `CC1(C)S[C@@H]2[C@H](NC(=O)[C@H](N)c3ccc(O)cc3)C(=O)N2[C@H]1C(=O)O` [Amoxicillin Sodium] are within error of each other in “day” value: 11 ± 1.7 for the first, 15.7 ± 6.3 for the second.

`CC(C)(Oc1ccc(Cl)cc1)C(=O)O` [Clofibric Acid] and `O=C(O)c1ccccc1` [Benzoic Acid] are the same in “day” value: 13 for the first, 13 for the second.

`CC(=O)O[C@]1(C(C)=O)CC[C@H]2[C@@H]3C[C@H](C)C4=CC(=O)C=C[C@]4(C)[C@@]3(F)[C@@H](O)C[C@@]21C` [Fluorometholone Acetate] and `CC(=O)O[C@]1(C(C)=O)CC[C@H]2[C@@H]3C[C@H](C)C4=CC(=O)CC[C@]4(C)[C@H]3CC[C@@]21C` [Medroxyprogesterone acetate] are within error of each other in “day” value: 27.2 ± 3.5 for the first, 19.3 ± 6.3 for the second.

Going from `N#C/C(=C1/SC[C@@H](c2ccc(Cl)cc2Cl)S1)n1ccnc1` [Luliconazole] to `COc1cc(Nc2ncc3c(n2)-c2ccc(Cl)cc2C(c2c(F)cccc2OC)=NC3)ccc1C(=O)O` [Alisertib (MLN8237)], the “day” value rises from 13 to 25.

`CCN(CC)CCOCCOC(=O)C(CC)(CC)c1ccccc1` [Oxeladin Citrate] and `CC(C)C(=O)Oc1ccc(CO)cc1[C@H](CCN(C(C)C)C(C)C)c1ccccc1` [Fesoterodine Fumarate] are within error of each other in “day” value: 13 for the first, 15.7 ± 6.3 for the second.

First: C/C(O)=C(\C#N)C(=O)Nc1ccc(C(F)(F)F)cc1 [Teriflunomide]
Second: CC1(C)S[C@@H]2[C@H](NC(=O)[C@H](N)c3ccc(O)cc3)C(=O)N2[C@H]1C(=O)O [Amoxicillin]
The “day” value of the first is lower: 13 for the first, 16.7 ± 2.3 for the second.

`NCCc1ccc(O)c(O)c1` [Dopamine HCl] and `CCC[S+]([O-])c1ccc2[nH]c(NC(=O)OC)nc2c1` (stereo not given) [Albendazole Oxide] are within error of each other in “day” value: 15.7 ± 6.3 for the first, 16 for the second.

`CO/N=C(\C(=O)N[C@@H]1C(=O)N2C(C(=O)O)=C(COC(N)=O)CS[C@H]12)c1ccco1` [Cefuroxime sodium] and `CO/N=C(\C(=O)N[C@@H]1C(=O)N2C(C(=O)OCOC(=O)C(C)(C)C)=C(/C=C\c3scnc3C)CS[C@H]12)c1csc(N)n1` [Cefditoren pivoxil] are within error of each other in “day” value: 17 for the first, 15.7 ± 6.3 for the second.

`NCCCCC(NC(=O)C1CCCN1C(=O)C1CSSCC(N)C(=O)NC(Cc2ccc(O)cc2)C(=O)NC(Cc2ccccc2)C(=O)NC(CCC(N)=O)C(=O)NC(CC(N)=O)C(=O)N1)C(=O)NCC(N)=O` (stereo not given) [Lypressin Acetate] and `CCOC(=O)[C@H](CCc1ccccc1)N[C@H]1CS[C@H](c2cccs2)CN(CC(=O)O)C1=O` [Temocapril HCl] are within error of each other in “day” value: 23 ± 1.7 for the first, 19.3 ± 6.3 for the second.

`CC[C@H](NC(=O)[C@H](C)NC)C(=O)N1C[C@@H](O)C[C@H]1Cc1c(-c2[nH]c3cc(F)ccc3c2C[C@@H]2C[C@H](O)CN2C(=O)[C@H](CC)NC(=O)[C@H](C)NC)[nH]c2cc(F)ccc12` [Birinapant] and `Cc1nc(=O)c2cc(CN(C)c3ccc(C(=O)N[C@@H](CCC(=O)O)C(=O)O)s3)ccc2[nH]1` [Raltitrexed] are within error of each other in “day” value: 19 ± 6.9 for the first, 25 for the second.

First: [I-].[K+] [Potassium Iodide]
Second: CC(C)(C)c1nc(-c2cccc(NS(=O)(=O)c3c(F)cccc3F)c2F)c(-c2ccnc(N)n2)s1
The “day” value of the first is lower: 15.7 ± 6.3 for the first, 32.5 ± 2.1 for the second.

Going from `CN1CCC(=C2c3ccccc3CCc3cccnc32)CC1` [Azatadine dimaleate] to `NS(=O)(=O)c1cc2c(cc1Cl)N=C(CSCc1ccccc1)NS2(=O)=O` [Benzthiazide], the “day” value falls from 18 to 13.

`CC(=O)O[C@]1(C(C)=O)CC[C@H]2[C@@H]3C=C(Cl)C4=CC(=O)CC[C@]4(C)[C@H]3CC[C@@]21C` [Chlormadinone acetate] and `CO[C@@H]1[C@@H](OC(N)=O)[C@@H](O)[C@H](Oc2ccc3c(O)c(NC(=O)c4ccc(O)c(CC=C(C)C)c4)c(=O)oc3c2C)OC1(C)C` [Novobiocin Sodium] are within error of each other in “day” value: 26.2 ± 10 for the first, 15.7 ± 6.3 for the second.

First: O=S(=O)(O)Oc1ccc(C(c2ccc(OS(=O)(=O)O)cc2)c2ccccn2)cc1 [Sodium Picosulfate]
Second: O=C(CCCCCCNC(=O)c1cnc(N(c2ccccc2)c2ccccc2)nc1)NO [Rocilinostat (ACY-1215)]
The “day” value of the first is lower: 14.5 ± 4 for the first, 27 for the second.

`Cc1cccc(C)c1NC(=O)C1CCCCN1C` (stereo not given) [Mepivacaine HCl] and `NC[C@H]1CC[C@H](C(=O)O)CC1` [Tranexamic Acid] are within error of each other in “day” value: 16.5 ± 6.2 for the first, 23 ± 1.7 for the second.

First: C[N+](C)(C)CCO.[Cl-] [Choline Chloride]
Second: CC1(O)CCC(C(C)(C)O)CC1 (stereo not given) [Terpin (hydrate)]
The “day” value of the first is lower: 13 for the first, 17 for the second.
